NSD2 HMT inh: NSD2 (human) methyltransferase inhibition | 0.54% of 310,000 active | O96028 | inhibition, % at 12.5 µM | AID 743445 | NSD2 peptide methylation, AlphaScreen, 120 min; in the data active = inhibition above about 50%
Target sequence (O96028 whole entry, looked up): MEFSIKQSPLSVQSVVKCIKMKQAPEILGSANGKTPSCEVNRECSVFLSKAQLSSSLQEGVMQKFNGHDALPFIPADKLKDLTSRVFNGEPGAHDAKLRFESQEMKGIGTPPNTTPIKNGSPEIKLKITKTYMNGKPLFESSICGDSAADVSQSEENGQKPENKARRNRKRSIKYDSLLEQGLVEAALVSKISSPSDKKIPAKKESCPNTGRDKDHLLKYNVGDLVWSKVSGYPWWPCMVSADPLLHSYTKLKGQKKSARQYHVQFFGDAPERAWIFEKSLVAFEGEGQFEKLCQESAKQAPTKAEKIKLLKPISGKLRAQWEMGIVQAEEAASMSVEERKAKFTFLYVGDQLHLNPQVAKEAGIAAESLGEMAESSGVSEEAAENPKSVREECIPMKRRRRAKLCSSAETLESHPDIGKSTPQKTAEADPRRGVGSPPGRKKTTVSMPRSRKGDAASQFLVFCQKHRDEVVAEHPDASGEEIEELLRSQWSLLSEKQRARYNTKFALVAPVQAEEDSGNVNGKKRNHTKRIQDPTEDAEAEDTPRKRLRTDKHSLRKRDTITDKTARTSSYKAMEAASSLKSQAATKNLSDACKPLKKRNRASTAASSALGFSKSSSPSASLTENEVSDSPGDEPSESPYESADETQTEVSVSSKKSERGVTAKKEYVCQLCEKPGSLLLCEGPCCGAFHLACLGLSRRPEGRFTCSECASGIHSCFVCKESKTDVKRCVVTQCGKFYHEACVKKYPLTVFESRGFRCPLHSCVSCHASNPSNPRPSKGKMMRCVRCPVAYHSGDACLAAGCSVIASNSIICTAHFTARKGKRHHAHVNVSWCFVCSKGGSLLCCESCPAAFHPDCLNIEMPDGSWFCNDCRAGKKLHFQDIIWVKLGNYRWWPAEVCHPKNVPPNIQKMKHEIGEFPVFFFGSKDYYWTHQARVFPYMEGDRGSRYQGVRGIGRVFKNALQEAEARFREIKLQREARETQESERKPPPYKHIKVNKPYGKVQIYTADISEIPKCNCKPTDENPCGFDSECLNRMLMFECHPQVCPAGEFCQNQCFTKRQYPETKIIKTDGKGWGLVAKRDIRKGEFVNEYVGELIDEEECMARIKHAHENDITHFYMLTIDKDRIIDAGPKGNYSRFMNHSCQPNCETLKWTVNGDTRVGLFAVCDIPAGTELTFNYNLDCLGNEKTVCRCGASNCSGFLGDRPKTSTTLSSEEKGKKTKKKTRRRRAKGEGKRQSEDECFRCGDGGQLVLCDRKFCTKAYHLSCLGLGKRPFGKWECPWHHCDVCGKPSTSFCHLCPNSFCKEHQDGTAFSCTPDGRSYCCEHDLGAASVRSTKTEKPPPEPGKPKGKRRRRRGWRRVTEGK
Shn3 inh set2: inhibitors of Schnurri-3 3'UTR reporter in osteoblasts | Clone20 osteoblast Shn3 3'UTR firefly luciferase, 24 h | inhibition, % at 12.5 µM | 0.52% of 360,000 active;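 active = mean inhibition of at least 75% with every replicate also reaching 75%; inconclusive = mean inhibition at least 75% but some replicate below; inactive = mean inhibition below 75%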;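 note: 0% = median of neutral control wells and 100% = pilot-screen positive control compound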
PAX8 reporter: PAX8 transcriptional activity inhibition; RMG-I TPO-luciferase reporter, SteadyGlo, 24 h; 1.2% of 360,000 active; inhibition, % at 12.6 µM;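 active = mean replicate inhibition at least 60% with every replicate also reaching 60%; inconclusive = only one of the two criteria is met; inactive = mean below 60% and not all replicates reaching 60%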;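 note: luciferase light reporting Pax8 driven TPO promoter activity; plate controls were median of neutral control wells for no effect and mitoxantrone controls for full effect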
N-glyco inh: N-linked glycosylation inhibition. D54 ERlucT glycosylation luciferase reporter, 24 h; percent of 100 nM tunicamycin response. 0.23% of 360,000 active. reporter increase, % at 12.5 µM. AID 588692;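 active = mean luciferase reporter signal, scaled so untreated is 0 and the glycosylation-blocking control 100, at or above a set limit in every replicate; inconclusive = mean reaches the limit but not every replicate does; inactive = mean below the limit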;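 note: luciferase carries N-glycosylation sites so blocking glycosylation raises the light; 0% = median of neutral control wells and 100% = median of 100 nM tunicamycin wells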
EBV LMP1 NFkB: reduces LMP1-driven NF-kappaB luciferase signal; 0.69% of 350,000 active; inhibition, % at 12.5 µM; LMP1-induced NF-kappaB luciferase reporter cells, luminescence; AID 504558; in the data active = inhibition above about 41%; inconclusive = no clear call, values can overlap the other calls;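 note: 0% = neutral control wells and 100% = reference inhibitor control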
Env fusion inh: HIV envelope-mediated fusion inhibition; inhibition, % at 12.3 µM; 1.1% of 360,000 active; HeLa-JRFL Env/CEM21 cell fusion, luciferase;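 active = mean replicate inhibition score of at least 50 and every replicate individually at or above 50; inconclusive = only one of the two criteria met; inactive = mean below 50 and not all replicates reaching 50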;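 note: 0% = plate neutral controls and 100% = maraviroc near 300 nM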
The depositor's hits bear a star; i = inactive; ? = inconclusive; / = no result given; ! = not active in a repeat; [ ] = dose if it differs, or a comment. Sampled rows, rich in hits. Any-hit rate of the full collection: about 2.8%.

SMILES	NSD2 HMT inh	Shn3 inh set2	PAX8 reporter	N-glyco inh	EBV LMP1 NFkB	Env fusion inh
CN1C(=O)c2cc(NC(=O)C3CCOCC3)ccc2OC[C@H]2O[C@@H](CC(=O)NC3CCCC3)CC[C@H]21	/	/	-14	/	/	-7[16.7 µM]
CCOc1ccc(-n2c(-c3ccccc3)c[n+]3c2CCCCC3)cc1	-1	?	86*	-1	22	45
CCOC(=O)Cc1csc(N/N=C\c2ccc(N(C)C)cc2)n1	6	7	-26	-4	81*	-8
CN(C)/N=C/C=C1\CCC/C(=C\c2ccc(F)c(F)c2)C1=O	0	-9	-50	32*	-97	-52
COc1cccc(N2[C@@H](CC(C)=O)c3ccc(/C=C/C(C)=O)cc3S2(=O)=O)c1	/	31	-1	38*	0	-51
CN1/C(=C\C=C(/C#N)C(=O)Nc2ccccc2F)C(C)(C)c2ccccc21	-2	15	19	-2	9	-7
O=C(NCCNS(=O)(=O)c1ccc(Cl)cc1)c1cc(OCC(F)(F)F)ccc1OCC(F)(F)F	-3	9	1	1	3	125*
COc1ccc(C(Nc2cccc([N+](=O)[O-])c2)P(=O)(OC(C)C)OC(C)C)cc1 (stereo not drawn)	2	-11	8	1	-20	57*
Cc1nn(Cc2c(Cl)cccc2Cl)c(C)c1NC(=O)c1cc(C(C)C)on1	/	67	16	64*	8	-40
COc1ccc(S(=O)(=O)N(C)C[C@@H]2Oc3cc(C4=CCCC4)ccc3S(=O)(=O)N([C@H](C)CO)C[C@@H]2C)cc1	/	/	/	/	/	23[16.7 µM]
O=C(NC(c1ccccc1)c1ccc2ccccc2n1)C1CCN(CCOc2ccc(Cl)cc2Cl)CC1 (stereo not drawn)	-2	-17	22	1	/	50
CN(C)CC(=O)N[C@H]1CC[C@H](CC(=O)NCc2ccccc2F)O[C@H]1CO	/	/	-20	/	/	-1[16.7 µM]
CC(=O)c1cc(NC(=O)c2cccc(C(F)(F)F)c2)c(=O)oc1C	-3	15	89*	12	0	-24
O=S(=O)(c1ccccc1)N1CCCCN2[C@H](CO)[C@H](c3ccc(C#Cc4cccnc4)cc3)[C@@H]2C1	/	/	-6	/	/	/
COc1ccccc1NC(=O)N[C@@H]1CC[C@H](CCn2cc(-c3cccnc3)nn2)O[C@@H]1CO	/	/	-13	/	/	17[16.7 µM]
Cc1nc2ccccc2n1/N=C/c1ccc([N+](=O)[O-])s1	-1	92*	62*	-9	-4	14
COc1cc(CNc2ccc(C(=O)O)cc2)cc(Br)c1OCC(=O)NC(C)(C)C	1	23	6	4	-7	/
COC(=O)Oc1ccc(/C=C/C(=O)OC(C)C)cc1OC(=O)OC	2	94*	-33	-3	-14	-11
O=C(C[n+]1ccccc1)c1ccc(-c2ccccc2)cc1	1	-30	12	0	9	8
C[C@@H]1CN([C@@H](C)CO)C(=O)Cc2cc(NC(=O)NC3CCCCC3)ccc2O[C@@H]1CN(C)Cc1ccc(C(=O)O)cc1	/	/	-3	/	/	/
CC1CCN(S(=O)(=O)c2ccc3c(ccn3CCC(=O)N3CCCCC3)c2)CC1	-2	2	8	-1	3	2
O=C(c1ccc2c(c1)OCO2)N1CC(=O)N2[C@H](CO)[C@H](c3ccc(C#CCC4CCCC4)cc3)[C@H]2C1	/	/	6	/	/	/
C[C@H]1CN([C@@H](C)CO)C(=O)c2cc(NS(=O)(=O)c3ccc(Cl)cc3)ccc2O[C@@H]1CN(C)C	/	/	-20	/	/	/
O=C(Cc1ccccc1)N[C@H]1C=C[C@@H](CC(=O)N2CCCCC2)O[C@H]1CO	/	/	1	/	/	12[16.7 µM]
CC(C)(C)n1nnnc1C(c1ccc(F)cc1)N(Cc1ccc(F)cc1)Cc1ccco1 (stereo not drawn)	-1	18	33	-10	0	124*
SMILES	NSD2 HMT inh	Shn3 inh set2	PAX8 reporter	N-glyco inh	EBV LMP1 NFkB	Env fusion inh
Cc1ccc(S(=O)(=O)Nc2ccc3c(c2)CC(=O)N([C@@H](C)CO)C[C@H](C)[C@H](CN(C)S(=O)(=O)c2ccc(C)cc2)O3)cc1	/	/	-28	/	/	27[16.7 µM]
Cc1ccc(Nc2nc(N)nc(CCl)n2)cc1	2	-98	105*	6	-35	-26
O=C(NC(=O)c1ccccc1)Nc1ccccn1	-6	61	85*	-22	71*	68*
CC(C)c1cccc(-c2ccc3c(c2)S(=O)(=O)c2cccc(C(=O)NCc4ccccc4)c2C3=O)c1	/	23	12	92*	3	-6
CNc1ccc2ncc(-c3ccc(OC)c(OC)c3)n2n1	9	29	-53	-17	/	58*
COc1ccc(-c2nc(NCCCN(C)C)c3ccccc3n2)cc1	1	-41	-21	43*	-31	-48
CC1Cc2cc(-c3csc(NC(=O)Cc4cccs4)n3)ccc2N1S(C)(=O)=O (stereo not drawn)	-2	15	/	-3	-4	75*
COc1cccc(-c2cnc3c(c2)C(=O)N([C@H](C)CO)C[C@H](C)[C@H](CN(C)C(=O)Nc2cccc4ccccc24)O3)c1	/	/	-1	/	/	89*[16.7 µM]
O=C(NC1CCCCC1)N1C[C@@H]2N[C@H](C1)C2c1ccc(-c2ccc(F)cc2)cc1 (stereo partly drawn)	/	/	105*!	/	/	/
CC(=O)OCC(=O)[C@@]1(O)CC[C@H]2[C@@H]3CCC4=CC(=O)CC[C@]4(C)[C@H]3[C@@H](O)C[C@@]21C	/	4	10	2	86*!	i
COC(CN(C(=O)CCl)C(C(=O)NC1CCCCC1)c1ccccc1C)OC (stereo not drawn)	4	2	59	11	5	59*
O=C(CN(c1ccc(Cl)cc1)S(=O)(=O)c1ccc(Cl)c([N+](=O)[O-])c1)NCCc1ccc(F)cc1	-2	15	11	0	-13	-9
C[C@H]1CN([C@@H](C)CO)C(=O)Cc2cc(NC(=O)Nc3ccc(C(F)(F)F)cc3)ccc2O[C@H]1CN(C)C(=O)Nc1ccc(F)cc1	/	/	-1	/	/	-24[16.7 µM]
CC1CCCC(CC(N)=O)CC1 (stereo not drawn)	-1	94*	6	1	-3	-2
COc1ccc(OC2C(=O)N(Cc3ccc4c(c3)OCO4)C2c2cccs2)cc1 (stereo not drawn)	8	40	/	-6	19	68*
C[C@@H]1CCCCO[C@H](CN(C)S(=O)(=O)c2cn(C)cn2)[C@@H](C)CN([C@@H](C)CO)C(=O)c2cc(NS(=O)(=O)c3cn(C)cn3)ccc2O1	/	/	-11	/	/	12[16.7 µM]
